Reference: PubChem BioAssay
Activity calls are given as the source filed them. Unless noted, no rule for the calls is given here.

How the values were obtained:
[1] = test system: XIP peptide (Xip251-270) binding; assay: XIP fragment 251-270 binding compounds – biochemical, small-molecule microarray, fluorescence 635/667 nm, 0.1 µg/mL protein, primary screen (AID 1182); conditions: fluorescent protein binding, 635 nm, higher = more signal, called active from +8 up or from −8 down
XIP peptide (Xip251-270) = assay: compounds binding XIP fragment 251-270 – biochemical, small-molecule microarray, fluorescence 635/667 nm, 0.5 µg/mL protein, primary screen (AID 1183); conditions: fluorescence 635 nm, higher = more signal
[2] = blood-stage malaria parasite viability loss – strain 3D7, DAPI fluorescence, 100 nL, primary screen (AID 1184);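 also: parasites grown inside human red blood cells in medium with human serum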; conditions: P. falciparum 3D7 growth, 3 d, higher = more signal
[3] = target: Homeobox protein Hox-A13 (Mus musculus) (UniProt Q62424); assay: disruptors of Hoxa13 oligonucleotide interaction – biochemical, fluorescence polarization, labeled oligonucleotide, primary screen (AID 1185); conditions: Hoxa13:DNA binding, 15 min, higher = more signal, called active from +8 up or from −8 down
Sequence of Homeobox protein Hox-A13 (Mus musculus) (Q62424 whole entry, looked up): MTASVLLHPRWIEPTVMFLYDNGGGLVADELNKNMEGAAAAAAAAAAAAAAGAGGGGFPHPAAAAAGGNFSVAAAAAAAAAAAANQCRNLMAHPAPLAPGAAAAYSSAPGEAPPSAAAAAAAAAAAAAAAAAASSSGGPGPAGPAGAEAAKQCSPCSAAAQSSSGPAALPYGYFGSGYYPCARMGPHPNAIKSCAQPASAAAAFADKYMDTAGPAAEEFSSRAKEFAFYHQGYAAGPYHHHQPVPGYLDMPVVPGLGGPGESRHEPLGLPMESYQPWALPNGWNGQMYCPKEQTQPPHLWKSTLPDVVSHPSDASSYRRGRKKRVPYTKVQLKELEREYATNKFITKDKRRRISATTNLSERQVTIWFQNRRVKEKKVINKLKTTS

[4] = blockers of DNA damage checkpoint Chk1 activation – imaging, HeLa, hydroxyurea, phospho-Chk1 antibody, percent positive cells, primary screen (AID 1186); conditions: hydroxyurea-induced phospho-Chk1 immunofluorescence imaging, higher = more signal
[5] = blockers of DNA damage checkpoint Chk1 activation – imaging, HeLa, hydroxyurea, phospho-Chk1 nuclear intensity, primary screen (AID 1187); conditions: hydroxyurea-induced phospho-Chk1 immunofluorescence imaging, higher = more signal

| SMILES | composite z-score [1] | composite z-score (XIP peptide (Xip251-270)) | z-score [2] | z-score [3] | z-score [4] | z-score [5] |
| --- | --- | --- | --- | --- | --- | --- |
| Cc1ccc(S[C@]2(C(=O)NCCCN(C)C)CC(=O)N(Cc3cc(C(F)(F)F)cc(C(F)(F)F)c3)[C@@H]2c2ccc(CO)cc2I)cc1 | -0.773 (inactive) | -0.878 | 0.227 | -3.31 (inactive) | 0.522 (inactive) | 0.201 (inactive) |
| C=C(C(=O)CC[C@@H](OC(=O)c1cccnc1)c1ccccc1OCCO)C(C)C | 0.79 (inactive) | 0.209 | -2.27 | -3.56 (inactive) | 0.434 (inactive) | 0.993 (inactive) |
| COc1ccc([Si](C)(C)[C@@H]2[C@@H](CC(=O)N3CCC[C@H]3CO)O[C@]3(C(=O)N(c4ccccc4)c4ccccc43)[C@H]2C)cc1 | -0.152 (inactive) | 0.591 | -0.831 | -5.71 (inactive) | -0.845 (inactive) | -1.31 (inactive) |
| C[N+](C)(C)CCCCCCNC(=O)[C@@H]1C[C@@H]2C(=O)N[C@@H](Cc3ccccc3)C(=O)N2[C@@H]1c1cccc(OCCO)c1 | 0.694 (inactive) | 0.814 | -0.145 | -4.83 (inactive) | -0.362 (inactive) | -0.398 (inactive) |
| CCCCCN1CC=CC23O[C@@H]4C=CCCOC(=O)C4[C@H]2C(=O)N(CCCCCO)[C@@H]3C1=O (some centres not stated) | 0.382 (inactive) | -0.0494 | 0.798 | -4.21 (inactive) | 0.251 (inactive) | 0.408 (inactive) |
| O=C(c1ccccc1)N1C(=O)[C@]2(COC(c3ccc(OCCCO)cc3)=N2)Cc2ccccc21 | 0.819 (inactive) | 0.908 | -2.14 | -5.86 (inactive) | -0.255 (inactive) | -0.361 (inactive) |
| C=CC[C@]1(C(=O)NCc2ccccc2)N=C(c2ccc(OCCCO)cc2)O[C@H]1c1ccccc1N=[N+]=[N-] | 0.525 (inactive) | 0.699 | -2.18 | -1.87 (inactive) | -0.22 (inactive) | 0.148 (inactive) |
| CC1(C)[C@@H]2CC(C(O)C3C=CC4C(=O)N(Cc5ccccc5)C(=O)C4N3n3cnnc3)=C[C@H]1C2 (some centres not stated) | 0.902 (inactive) | -0.0686 | -0.101 | -3.19 (inactive) | 0.338 (inactive) | -0.115 (inactive) |
| C=CCN1C(=O)[C@@]2(CC=C)N=C(c3ccc(OCCCO)cc3)O[C@H]2c2ccccc21 | 0.881 (inactive) | 0.751 | -1.99 | -2.65 (inactive) | -0.772 (inactive) | -0.86 (inactive) |
| CN(C)CCCCCCNC(=O)[C@H]1C[C@H]2C(=O)N3CCC[C@H]3C(=O)N2[C@H]1c1ccc(O)cc1 | 1.75 (inactive) | 0.926 | -1.15 | -0.246 (inactive) | -0.0982 (inactive) | 0.307 (inactive) |
| C=C(COC)/C(=C/C[C@@H](OC(=O)c1ccncc1)c1ccc(CO)o1)c1cc(C(=O)OC)ccc1OC | 0.215 (inactive) | 0.838 | -0.644 | -4.26 (inactive) | -0.255 (inactive) | -0.162 (inactive) |
| O=C1C[C@]2(c3ccc([N+](=O)[O-])cc3)C(=O)N(CC(F)(F)F)c3cc(CO)ccc3[C@H]2N1C1CCCCC1 | -0.0975 (inactive) | 0.0582 | -0.762 | -1.39 (inactive) | -0.219 (inactive) | -0.125 (inactive) |
| C=CCN1C(=O)[C@]2(O[C@H](CCn3cc([C@H](O)c4ccccc4)nn3)[C@@H]([Si](C)(C)c3ccc(OC)cc3)[C@@H]2C)c2ccccc21 | 0.507 (inactive) | -0.579 | -1.69 | -5.68 (inactive) | -0.831 (inactive) | -0.475 (inactive) |
| C=CCN1C(=O)[C@]2(O[C@H](CCn3cc([C@H](O)c4ccccc4)nn3)[C@@H]([Si](C)(C)c3ccc(OC)cc3)[C@@H]2C)c2cc(N3CCC3=O)ccc21 | 0.393 (inactive) | 0.128 | -2.89 | -5.76 (inactive) | -0.318 (inactive) | -0.171 (inactive) |
| O=C1c2ccccc2[C@](Cc2ccccc2I)(C(=O)NCCN2CCOCC2)[C@H](c2ccc(CO)cc2)N1Cc1ccccc1Cl | 1.08 (inactive) | 0.862 | -1.47 | -4.29 (inactive) | -0.206 (inactive) | -0.183 (inactive) |
| O=C(NCCO)C1=C[C@H](Oc2ccccc2I)[C@@H](O)[C@H](N(Cc2ccco2)C(=O)Cc2ccccc2)C1 | 0.143 (inactive) | -1.13 | -1.32 | -2.48 (inactive) | 0.0831 (inactive) | 0.304 (inactive) |
| CC(C)c1ccc(NN2C(C(O)c3ccc(B(O)O)cc3)C=CC3C(=O)N(c4ccccc4)C(=O)C32)cc1 (configuration not stated) | 1.04 (inactive) | 0.665 | 0.101 | -4.18 (inactive) | -0.337 (inactive) | -0.659 (inactive) |
| COc1ccc(C#Cc2ccc3c(c2)[C@]2(C(=O)N3)[C@H](c3ccccc3OCCO)N3[C@H](c4ccccc4)[C@H](c4ccccc4)OC(=O)[C@H]3[C@@H]2C(=O)Nc2nc3ccccc3s2)cc1 | 0.881 (inactive) | 0.68 | -1.9 | 2.72 (inactive) | 0.165 (inactive) | 0.265 (inactive) |
| COC(=O)[C@@]1(Cc2ccc(OC)cc2)[C@H]2c3cc(C(=O)N4CCCC4)n(CCN4CNCC4=O)c3C[C@H]2CN1C(=O)c1ccccc1 | 0.281 (inactive) | -0.35 | -1.8 | -4.34 (inactive) | 0.525 (inactive) | 0.163 (inactive) |
| COCCOC(=O)N1C(=O)[C@@]2(c3cc(C#CCC(C(=O)OC)C(=O)OC)ccc31)[C@H](C(=O)Nc1nc3ccccc3s1)[C@H]1C(=O)O[C@H](c3ccccc3)[C@H](c3ccccc3)N1[C@@H]2c1ccccc1OCCO | 1.95 (inactive) | 0.813 | -1.8 | 3.19 (inactive) | 0.0747 (inactive) | 0.233 (inactive) |
| COc1ccc(C(O)C2C=CC3C(=O)N(Cc4ccccc4)C(=O)C3N2n2cnnc2)cc1OCc1ccccc1 (configuration not stated) | 0.442 (inactive) | 0.159 | -0.951 | -2.23 (inactive) | -0.537 (inactive) | -0.462 (inactive) |
| NCCCCCCNC(=O)[C@@H]1C[C@@H]2C(=O)NCC(=O)N2[C@@H]1c1ccc(O)cc1 | -0.0092 (inactive) | 0.755 | -0.634 | -1.98 (inactive) | 0.563 (inactive) | 0.457 (inactive) |
